IMPase cell inh: cell-permeable inhibitors of inositol monophosphatase (IMPase). P97697. CHO-M1 cells, IP1 accumulation, HTRF TR-FRET ratio. inhibition (IP1 accumulation), % at 46.1 µM. 120,000 tested, under 10 active. AID 901; active means well fitted curve in the direction sought with a large enough effect in the signal ratio, not every such curve was filed as active; inconclusive means small, poorly fitted or top-dose-only effect, or a change in a side signal; inactive means no such curve, though single readings can be large or run the other way; the % refers to the signal ratio;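 further: cells stimulated with carbachol in lithium chloride buffer; plate controls were DMSO basal wells for no effect and reference inhibitor wells for full effect; higher means more IMPase inhibition seen as more IP1 and lower FRET ratio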
Target sequence (P97697 whole entry, looked up): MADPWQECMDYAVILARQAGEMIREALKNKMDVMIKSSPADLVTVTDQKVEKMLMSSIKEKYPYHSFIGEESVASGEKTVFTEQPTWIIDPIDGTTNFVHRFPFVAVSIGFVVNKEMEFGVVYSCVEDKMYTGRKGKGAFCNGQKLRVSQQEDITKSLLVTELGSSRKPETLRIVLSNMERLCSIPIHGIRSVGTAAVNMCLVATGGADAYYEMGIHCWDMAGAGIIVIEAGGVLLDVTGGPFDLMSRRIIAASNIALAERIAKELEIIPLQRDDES
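CHO-M1, 2000 cells/well, cultured 16–30 h; cpd up to 46 uM; carbachol (50 uM solution, stimulation buffer w/ 50 mM LiCl, pH 7.4), 30 min 37C; IP-One TR-FRET, 10 min RT; Ex 320/Em 665, 620; Hill-fit AC50.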
HPGD inh: blocks human HPGD enzyme activity; AID 894; Potency, µM, for inactives: at the top dose activity change, negative = inhibition, most hits filed as inhibitors; P15428; purified HPGD, NADH fluorescence kinetic, PGE2 substrate; 150,000 tested, 4.3% active; active means well fitted inhibition curve with a large enough effect, not every such curve was filed as active; inconclusive means small, poorly fitted or top-dose-only effect, or another doubt; inactive means no such curve, though single readings can be large or run the other way; further: potency means the concentration at half of the fitted maximal effect
Target sequence (P15428 whole entry, looked up): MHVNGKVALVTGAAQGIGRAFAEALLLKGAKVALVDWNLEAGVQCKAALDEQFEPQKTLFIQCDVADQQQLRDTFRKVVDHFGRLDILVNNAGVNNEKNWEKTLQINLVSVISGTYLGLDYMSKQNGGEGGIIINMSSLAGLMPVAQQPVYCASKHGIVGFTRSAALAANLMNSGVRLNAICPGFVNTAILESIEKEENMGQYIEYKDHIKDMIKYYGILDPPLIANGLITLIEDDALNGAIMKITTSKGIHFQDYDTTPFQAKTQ
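NADH formation kinetics: reaction with 30 uM PGE2 and 1 mM NAD+ (final), 20 nM enzyme, Tris-HCl pH 8 with Tween 20, after 15 min compound preincubation at room temperature. Fluorescence change, last versus first of five reads.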
ALOX12 inhib: inhibitors of human 12-lipoxygenase (ALOX12); AID 1452; Potency, µM (top dose mostly 57.1 µM), for the others: at the top dose activity change, negative = inhibition, actives largely listed as inhibitors; purified 12-hLO, xylenol orange hydroperoxide absorbance; 150,000 tested, 0.12% active; P18054; further: potency means the concentration at half of the fitted maximal effect; nearly all actives have a fitted effect of over 55% in size
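Purified human 12hLO (150 nM final) was preincubated with compounds for 15 min at room temperature in 25 mM Hepes pH 7.0, 0.01% Triton X-100, then reacted with 40 uM arachidonic acid for 30 min. Hydroperoxide was detected with ferrous iron/xylenol orange.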
IMPase Li inh: IMPase inhibition in cells with lithium potentiation; CHO-M1 cells, IP1 TR-FRET (IP-One), carbachol + lithium; Potency, µM (doses to about 59.4 µM), without a hit: top-dose activity, negative = IMPase inhibition, usual class: inhibitors; 210,000 tested, 0.35% active;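 further: IP1 builds up when IMPase is blocked and the TR-FRET signal falls; potency means the concentration at half of the fitted maximal effect; plate controls were basal vehicle for no effect and high inhibitor control for full effect; nearly all actives have a fitted effect of over 50% in size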
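CHO cells stably expressing M1 receptor (2000/well) were cultured 16–30 h, then exposed to compounds with a small lithium addition for 30 min at 37C. IP1 was measured by TR-FRET competition; AC50 from Hill fits.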
PNC inhibitor: inhibitors of perinucleolar compartment assembly; AID 2417; PC3M PTB-GFP, PNC prevalence imaging, 16 h; stronger effect = lower value; 140,000 tested, 3.1% active; activity change (PNC), negative = inhibition, % at 10 µM;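 active means readout at or below -70, meaning at least 70% loss of cells showing the perinucleolar compartment, a nuclear body marking cancer cells; inconclusive means readout between -30 and a set limit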;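 further: plate controls were DMSO wells for no effect and camptothecin positive control wells for full effect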
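PC3M cells stably expressing PTB-GFP, 750–1000 cells/well, treated 16 h at 37 °C with compound (23 nl of library stock), in duplicate. After paraformaldehyde fixation and Hoechst stain, imaged at 20x; PNC prevalence scored by image analysis.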
ALOX15B inhib: 15-hLO-2 (ALOX15B) enzyme inhibition | O15296 | purified 15hLO-2, xylenol orange hydroperoxide absorbance | Potency, µM (series often up to 57.1 µM), without a hit: top-dose activity change, negative = inhibition, usual class: inhibitors | 110,000 tested, 0.56% active | AID 881; further: potency means the concentration at half of the fitted maximal effect; nearly all actives have a fitted effect of over 60% in size
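Purified human 15hLO-2 (50 nM final) preincubated with compounds 15 min at room temperature in 25 mM Hepes pH 7.5, 0.01% Triton X-100, then 45 uM arachidonic acid added for 90 min; hydroperoxide detected via ferrous/xylenol orange, 573/405 nm absorbance ratio.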
* = called active by the depositor; ? = inconclusive; . = not tested or not shown; [ ] = dose if it differs, or a comment. Only some compounds are listed: those with a hit (about 5.3% of all), similar ones and a draw of the others. Unless noted, the call rests on the fitted dose curve; in most records, active means well fitted curve in the direction sought with a large enough effect; inconclusive means small, poorly fitted or top-dose-only effect, or another doubt; inactive means no such curve, though single readings can be large; an effect the other way counts as inactive or inconclusive. Unless noted, on the % scale 0 is the no-effect control and ±100 the full control effect.

SMILES | IMPase cell inh | HPGD inh | ALOX12 inhib | IMPase Li inh | PNC inhibitor | ALOX15B inhib
O=S(=O)(c1cccs1)N1CCN(S(=O)(=O)c2cccs2)CC1 | . | . | . | 3% | . | .
CC(C)(C)OC(=O)N/N=C\C=C\c1ccc2c(c1)OCO2 | . | 16µM* | -4% | -3% | 13 | .
COc1ccc(C(=O)/C=C2\NCC3c4ccccc4CCN3C2=O)cc1 (configuration not stated) | 6 | 28µM* | 2% | -3%[38.3 µM] | -28 | -15%
O=C1c2ccccc2S(=O)(=O)N1Cc1nnc(-c2ccccc2Br)o1 | 0 | -17% | -2% | -1% | -28 | .
Cc1cc2nc(SCCOC(=O)Nc3ccc(Cl)cc3)nc(C)c2cc1C | 3 | 14µM* | 4% | 17%[38.3 µM] | -18 | 16%
CCOC(=O)N/N=C\c1ccc(-c2cccc(C(F)(F)F)c2)o1 | . | . | . | 5% | . | .
CCOc1cccc(-c2nnc(SCC(=O)Nc3cc(C)ccc3OC)n2N)c1 | 5 | -15% | -7% | -25%[38.3 µM] | 3 | 7%
COc1ccccc1C1CC(c2cccs2)=Nc2ccccc2S1 (configuration not stated) | 6 | -4% | -13% | 44%[38.3 µM] | 13 | -14%
CCCN(CCC)c1ccc(C2N=C(N)Nc3nc4ccccc4n32)cc1 (configuration not stated) | -6 | . | . | . | . | .
O=C(NCCCO)C(=O)NCc1ccncc1 | . | . | . | 0% | . | .
CC(C)Oc1ccccc1C1CC(=O)Nc2cc3c(cc21)OCO3 (configuration not stated) | 2 | -5% | -21% | 7%[38.3 µM] | -81* | -9%
Cc1cc(C(=O)N/N=C/c2cccnc2)cs1 | . | -5% | -4% | 5% | -114* | .
COc1ccc(CCN2CC(C#N)=C3c4cc(OC)c(OC)cc4CCN3C2)cc1OC | 8 | 7.1µM* | 4% | 34%[38.3 µM] | -7 | 8%
S=c1[nH]ncn1/N=C/c1cccc(Oc2ccccc2)c1 | 2 | 10µM* | -28% | 42%[38.3 µM] | 24 | -20%
CCC(=O)Nc1nnc(C)s1 | 2 | 1% | 3% | 1% | -106* | .
Cc1ccc(Oc2ccccc2/C=N/O)cc1 | 14 | -29% | 2% | 2% | 14 | 1%
Nc1nc(CSc2nc3ccccc3s2)nc(N2CCOCC2)n1 | . | . | . | -27% | . | .
Cc1cc2c(OCC(CNC(C)(C)C)OC(=O)c3ccccc3)cccc2[nH]1 (configuration not stated) | . | . | . | -28% | . | .
O=C(C1CCCO1)N1N=C(c2ccc(Br)cc2)CC1c1ccco1 (configuration not stated) | . | -9% | -3% | 7% | -89* | .
CC(C)CNC(=S)NC(=O)c1ccc(Cl)cc1Cl | -2 | . | ? | . | -5 | .
CCC(CC)NC(=O)CO/N=C/c1ccccc1OC(F)F | . | 20µM* | 0% | -5% | -8 | .
O=C(COC(=O)c1cccc(S(=O)(=O)N2CCOCC2)c1)Nc1ccc2c(c1)OCO2 | -5 | -5% | -6% | -8%[38.3 µM] | -100* | 1%
Fc1cc(F)c2nc(N3CCCCC3)sc2c1 | 6 | -30% | -14% | 16%[38.3 µM] | 29 | 7%
O=C1NC(=O)/C(=C\c2ccc(Oc3ccc([N+](=O)[O-])cn3)cc2)S1 | 0 | 13µM* | 0% | 2% | -24 | .
CN1CCN(C(=O)CN(Cc2ccc(Cl)cc2)S(C)(=O)=O)CC1 | 3 | -6% | 0% | 28%[38.3 µM] | ? | 3%
SMILES | IMPase cell inh | HPGD inh | ALOX12 inhib | IMPase Li inh | PNC inhibitor | ALOX15B inhib
COC(=O)CSc1nnc(C)n1-c1cccc(OC)c1 | 0 | -19% | -1% | -11%[38.3 µM] | -96* | 2%
COc1ccc(CCC(=O)NC2=NCCS2)cc1OC | 1 | -1% | -3% | -14%[38.3 µM] | -100* | 5%
Cc1ccc(C(=O)N[C@H](C(=O)OCC(=O)NC2CCS(=O)(=O)C2)C(C)C)cc1 (some centres not stated) | -3 | 0% | 4% | 6% | ? | .
Cn1c2ccccc2c2c3c(c4c5ccccc5n(CCC#N)c4c21)CNC3=O | . | . | . | 3.5µM* | . | .
Cc1ccc(-c2nc3sc(C(N)=O)c(N)c3c3c2CCCC3)cc1 | . | ? | 2% | 11µM* | -27 | .
CCCc1cc(C(=O)Cc2ccc(F)cc2)c(O)cc1O | -1 | -23% | -9% | -8%[38.3 µM] | 17 | 5%[2.29 µM]
CN1/C(=C\C=C2/C(=O)Oc3ccccc3C2=O)C(C)(C)c2ccccc21 | . | -12% | -3% | -5% | -91* | .
Cc1ccccc1CSc1nc2c(c(=O)[nH]1)CCC2 | 5 | 3.5µM* | -1% | -1%[38.3 µM] | 3 | -4%
COc1ccc(Cl)cc1NC(=O)N1CCN(C2CCCCC2)CC1 | 2 | -6% | 1% | 31%[38.3 µM] | -88* | 14%
O=C(ONc1ccc(N=NC(=O)c2ccccc2O)cc1)c1ccccc1 | -1 | ? | 1% | 4% | ? | -13%
O=C(Nc1ccc(N2CCOCC2)c(Cl)c1)c1ccccc1F | 10 | 16µM* | -2% | 33%[38.3 µM] | 1 | -8%
CCOc1ccc(C2=NNC(c3cccs3)=Nc3ccc(OC)cc32)cc1OCC | -5 | -13% | -6% | 13% | -100* | .
COc1ccc(C(=O)CSc2nnc(CNC(=O)c3ccco3)n2C)cc1 | . | . | . | 4% | . | .
Cc1[nH]ccc(=O)c1OCc1ccccc1 | -1[1.84 µM] | -15% | 0% | 11%[38.3 µM] | -111* | 10%[11.4 µM]
O=C(COC(=O)c1cccc(S(=O)(=O)NCc2ccccc2)c1)c1ccccc1 | . | 20µM* | 1% | 16% | 57 | .
CC(C)C[C@@H](CC(=O)N[C@@H](CCC(=O)O)CC(=O)O)NC(=O)[C@@H]1CNCC[C@H]1NC(=O)C[C@@H](NC(=O)C[C@H](Cc1c[nH]c2ccccc12)NC(=O)[C@@H]1CCCC[C@H]1N)C(C)C | . | -3% | 0% | 3% | . | .
C=CCn1c(C)cc(C(=O)CSc2nc3ccccc3[nH]2)c1C | 7 | ? | -2% | 22%[38.3 µM] | ? | 8%
O=C(CSc1ncccc1-c1nc2ccccc2[nH]1)N1CCN(c2ccccc2F)CC1 | ? | ? | -11% | 10µM* | -20 | 8%
Cc1nn(CCc2n[nH]c(=S)n2C2CCCCC2)c(C)c1Br | 5 | 25µM* | -9% | -3%[38.3 µM] | -24 | ?
O=C(Nc1ccc(OC(F)F)c(Cl)c1)Nc1ccc2c(c1)OCO2 | -1 | -7% | 0% | 7%[38.3 µM] | -87* | 9%[2.29 µM]
C=CC(=O)OCCCCCCOC(=O)C=C | . | -4% | 1% | -5% | . | 3%
CCOc1ccccc1NC(=O)Cn1cnc2c1c(=O)n(C)c(=O)n2C | 0 | . | . | . | . | .
CC1=CCC(C(=O)O)C(C(=O)O)C1 (configuration not stated) | -3 | -6% | -4% | -3%[38.3 µM] | ? | 6%
CC(C)CC(=O)Nc1nc2ccc(S(C)(=O)=O)cc2s1 | . | . | . | 14% | . | .
